Screening data as filed in PubChem.
LEDGF integ inh: blocks HIV-1 LEDGF/p75-dependent DNA integration; hit rate 0.64% among 370,000; AID 743269; inhibition, % at 3.7 µM; TR-FRET IN-LEDGF/p75 DNA integration, Eu/Cy5;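 active means inhibition above the screen-wide mean plus 3 SD, cut at about 13% in these data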;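 further: signal is the Cy5 over europium emission ratio at 671 and 618 nm; 0% = plate median of compound wells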
TCR CD3 inh: blocks the human TCR-CD3 interaction. TAMRA-labeled TCR probe fluorescence, biochemical. inhibition, % at 9.4 µM. hit rate 0.37% among 360,000. AID 651800; in the data active means inhibition above about 19%;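 further: recombinant mutant TCR 2C K166C tagged with TAMRA read by polarization; 0% = receptor in buffer alone and 100% = receptor with positive control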
Rin1-Abl PPI inh: human Rin1-Abl interaction inhibition | inhibition, % at 7.35 µM | AID 588664 | TR-FRET Rin1/Abl binding, biochemical | hit rate 0.4% among 360,000 | P00519+Q13671; in the data active means inhibition above about 5%, passing the limit was not always enough
MBD2 inh: blocks human MBD2 binding to methylated DNA; Q9UBB5; TR-FRET, MBD2 binding to methylated oligonucleotide; inhibition, % at 4.4 µM; hit rate 0.31% among 370,000; AID 686964; in the data active means inhibition above about 13%
Target sequence (Q9UBB5 whole entry, looked up): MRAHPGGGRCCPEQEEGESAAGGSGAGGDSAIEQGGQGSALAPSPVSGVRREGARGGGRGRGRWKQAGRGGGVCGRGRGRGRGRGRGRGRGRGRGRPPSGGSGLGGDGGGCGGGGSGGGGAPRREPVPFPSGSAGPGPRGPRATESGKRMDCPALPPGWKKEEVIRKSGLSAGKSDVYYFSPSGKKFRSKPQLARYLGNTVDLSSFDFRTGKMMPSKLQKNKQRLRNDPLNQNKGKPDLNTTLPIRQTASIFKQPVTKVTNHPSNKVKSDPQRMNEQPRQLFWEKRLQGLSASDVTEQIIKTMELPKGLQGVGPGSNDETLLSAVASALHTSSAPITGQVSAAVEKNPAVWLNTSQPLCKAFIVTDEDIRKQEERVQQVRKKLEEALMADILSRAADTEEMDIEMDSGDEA
UHRF1 MBD2 ctr: human UHRF1 methylated DNA binding inhibitors; inhibition, % at 4.4 µM; hit rate 0.75% among 370,000; Q96T88; UHRF1 binding to methylated oligo, TR-FRET; AID 687016;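 further: UHRF1 SRA domain binding a hemimethylated CpG hairpin DNA probe; 0% = median of test compound wells and 100% = reference inhibitor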
Rin1 Abl conf: Rin1-Abl interaction inhibition confirmation; shares compounds with Rin1-Abl PPI inh; TR-FRET Rin1-Abl binding, purified proteins; inhibition, % at 7.35 µM; hit rate 49% among 1,300; in the data active means inhibition above about 6.5%
GFP quench: GFP fluorescence interference artifact; shares compounds with Rin1-Abl PPI inh; inhibitors/quenchers counterscreen; inhibition, % at 6.75 µM; hit rate 8.5% among 1,300; in the data active means inhibition above about 6.5%;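 further: ABL1-eGFP fusion protein alone without its partner RIN1-SBP; 0% = protein with vehicle and 100% = wells lacking protein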
GFP quench DR: counter-screen for Rin1-Abl inhibitors: GFP quenchers, dose response | 230 tested, under 10 active | AID 602182 | GFP fluorescence interference/quenching counterscreen | shares compounds with Rin1-Abl PPI inh | IC50, µM; call rule not given here;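 further: ABL1-eGFP fusion protein alone without its RIN1 binding partner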
BSA probe FL: BSA probe counter-screen for TCR-CD3 inhibitors; AID 652035; shares compounds with TCR CD3 inh; TAMRA-labeled BSA probe fluorescence counterscreen; hit rate 10% among 1,200; inhibition, % at 9.4 µM; in the data active means inhibition above about 23%;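 further: 0% = buffer low control and 100% = reference high control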
TCR-CD3 inh conf: TCR-CD3 interaction inhibition, confirmation. inhibition, % at 9.4 µM. hit rate 48% among 1,200. TAMRA-labeled TCR probe fluorescence binding assay. AID 652036. shares compounds with TCR CD3 inh; in the data active means inhibition above about 19%
UHRF1 ctr MBD2: UHRF1 methyl-oligo binding inhibition as MBD2 counter-screen. shares compounds with MBD2 inh. UHRF1 binding to methylated oligonucleotide, TR-FRET. inhibition, % at 4.4 µM. hit rate 25% among 1,000. AID 720530;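 further: UHRF1 SRA domain binding a labeled hemimethylated CpG hairpin DNA; 0% = vehicle only and 100% = reference inhibitor with vehicle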
MBD2 confirm: MBD2-DBD methyl-DNA binding inhibition, TR-FRET confirmation | inhibition, % at 4.4 µM | TR-FRET MBD2-DBD binding to methylated oligonucleotide | shares compounds with MBD2 inh | hit rate 26% among 1,000 | AID 720531; in the data active means inhibition above about 14%
* = called active by the depositor; i = inactive; . = no result given; + = active, no number. Shown are actives, neighbours in structure and some others; about 2% of the full set was active somewhere. Unless noted, no stated cut-off is given here; in the data, active means inhibition above about 21%; inactive means the rest.

SMILES | LEDGF integ inh | TCR CD3 inh | Rin1-Abl PPI inh | MBD2 inh | UHRF1 MBD2 ctr | Rin1 Abl conf | GFP quench | BSA probe FL | TCR-CD3 inh conf | others
COC(=O)c1ccccc1-c1c2ccc(=N)cc-2oc2cc(N)ccc12 | 0.9 | + | i | -436.2 | i | . | . | + | +
COc1cc(OC)c(-c2c3cc(O)c(=O)cc-3oc3cc(O)c(O)cc23)cc1OC | 83.8* | -90.5 | 62.3* | 15.2* | -3.5 | 72.6* | -123.7 | . | . | GFP quench DR=>67.5;UHRF1 ctr MBD2=-38.2;MBD2 confirm=-10.4
CC(C)C(=O)NNC(=O)c1c(O)c2ccccc2[nH]c1=O | 4.1 | 5.3 | -5.6 | 1.6 | -3.9 | . | . | . | .
O=C(O)c1cccc(N2C(=O)/C(=C/c3ccc(SCc4ccc(Cl)cc4)o3)SC2=S)c1 | 60.1* | 19.6* | 1.5 | 40.4* | 89.2* | . | . | -15.6 | 6.9
CCc1cccc(NC(=O)Cn2c(=O)oc3cc(S(=O)(=O)N4CCOCC4)ccc32)c1 | -0.2 | -4.3 | 6.2 | 3.7 | -0.4 | . | . | . | .
O=c1c(O)cccc2cc(O)c(O)c(O)c12 | 88.3* | 93.1* | 42.9* | 86.9* | 93.7* | 39.1* | 33.2* | -4.5 | 80.9* | UHRF1 ctr MBD2=94.5*;MBD2 confirm=91.0*
O=C(N/N=C/c1ccc(O)c(O)c1)N/N=C/c1ccc(O)c(O)c1 | 91.2* | 65.0* | 49.1* | 8.7 | 7.3 | 62.6* | 11.7* | -13.4 | 81.4*
C[C@@H](NC(=O)C[C@H]1CC[C@H]2[C@@H](COc3ccc(NC(=O)Nc4ccccc4)cc3C(=O)N2C)O1)c1ccccc1 | 2.1 | . | . | 8.0 | 9.8 | . | . | . | .
O=C1c2cccc3c(O)ccc(c23)C(=O)N1Cc1ccco1 | 6.7 | 40.6* | -13.3 | -21.6 | -41.0 | . | . | 66.7* | 47.3*
Cc1ccc(N2C(=O)c3cccc4c(C(=O)O)ccc(c34)C2=O)cc1 | -0.7 | -2.5 | . | 1.4 | 1.9 | . | . | . | .
OCCN1CCN(c2cnc(-c3ccsc3)cn2)CC1 | -0.7 | 38.2* | 6.3* | -6.6 | 0.7 | -4.1 | 0.9 | 5.7 | 1.8
Cc1[nH]c2ccccc2c1CC(=O)Nc1ccc(Nc2cccnc2)c(-c2ccc(OC(F)(F)F)cc2)c1 | -2.8 | -4.1 | . | 2.0 | 3.5 | . | . | . | .
CCc1nn2c(=O)cc(CSCC(=O)Nc3ccccc3F)nc2s1 | . | . | 3.6 | . | . | . | . | . | .
CC(=O)NC(CC(=O)NNC(=O)c1cc2ccccc2cc1O)c1ccccc1 (stereo not drawn) | -7.0 | 49.9* | -3.0 | 0.2 | -1.4 | . | . | -4.3 | 31.0*
CCCCn1c(NC(=O)c2ccccc2)c(C#N)c2nc3ccccc3nc21 | 6.4 | -6.0 | 12.3* | 24.4* | 17.9 | 6.0 | 1.5 | . | . | UHRF1 ctr MBD2=-1.4;MBD2 confirm=16.6*
CNC(=O)COc1coc(CN2CCN(c3cccc(Cl)c3)CC2)cc1=O | 6.0 | 3.0 | -8.5 | 5.1 | 8.9 | . | . | . | .
O=C1Nc2ccccc2C1Cc1ccccn1 (stereo not drawn) | 1.1 | 0.2 | 0.1 | 0.8 | 0.5 | . | . | . | .
O=C(c1cc2cc(Cl)ccc2[nH]1)N1CCN(Cc2ccc3c(c2)OCO3)CC1 | -0.1 | 11.3 | -3.7 | -1.7 | 0.3 | . | . | . | .
